Among all 96,000 compounds or so, about 20,000 (21%) were called active. The list is a sample of the results. A number with no mark means an inactive call.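 How the source made its calls: active means CYP2C19 inhibition above a set limit at 5 µM in the primary screen (cut at about 50% in these data); inactive means the rest.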

Cytochrome P450 2C19 (Homo sapiens), sequence (P33261 whole entry, looked up): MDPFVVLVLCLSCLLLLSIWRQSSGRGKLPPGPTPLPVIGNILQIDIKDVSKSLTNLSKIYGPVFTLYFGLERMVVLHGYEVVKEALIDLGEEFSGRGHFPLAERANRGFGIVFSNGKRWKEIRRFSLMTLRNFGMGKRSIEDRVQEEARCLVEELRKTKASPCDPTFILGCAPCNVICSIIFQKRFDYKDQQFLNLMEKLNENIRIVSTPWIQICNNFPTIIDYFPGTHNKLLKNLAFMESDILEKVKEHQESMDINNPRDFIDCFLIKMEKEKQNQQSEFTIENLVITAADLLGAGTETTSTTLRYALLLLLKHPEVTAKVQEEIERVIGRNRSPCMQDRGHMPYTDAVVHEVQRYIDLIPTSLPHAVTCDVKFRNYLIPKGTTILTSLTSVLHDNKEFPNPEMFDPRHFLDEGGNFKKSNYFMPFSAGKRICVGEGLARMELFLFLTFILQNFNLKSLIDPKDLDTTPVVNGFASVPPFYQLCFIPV

The assay addresses Cytochrome P450 2C19 (Homo sapiens) (UniProt P33261). The assay can be described thus: blockers of cytochrome P450 2C19 activity – biochemical, luminescence, ADME assay, primary screen (AID 778).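 Further: plate controls were negative control wells for no effect and 2.5 mM tranylcypromine positive control for full effect.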 The following applies: CYP2C19 Supersomes, luciferin-H EGE luminescence, 30 min; at 5 µM; stronger effect = higher value.
A word on the inhibition: it is the change of the read-out against control, counted positive when it falls. For `COc1ccc2oc(=O)c(C(=O)N3CCN(c4ccccc4F)CC3)cc2c1`, the inhibition was 9.7%.

As for `CCCSc1nc(NCc2ccco2)c2c3c(sc2n1)COC(C)(CC)C3` (stereo not given), the inhibition is 13.8%.

Take `CCOC(=O)C1CCCCN1Cc1ccc(OC)c(OC)c1OC` (stereo not given): the inhibition was 58.1% (active).

For the compound `CN(Cc1nc2ccccc2c(=O)[nH]1)Cc1cc(=O)oc2ccc3ccccc3c12`, the inhibition was 2.9%.

Consider `O=C(NCc1ccco1)c1sc2cccc(F)c2c1Cl`, for which the inhibition was -8.9%.

In the case of `CC12CN3CC(C)(CN(C1)C3c1ccc(Cl)cc1Cl)C2=O` (stereo not given), the inhibition was 20.4%.

`CSc1ccc(NC(=O)N2CC(C)OC(C)C2)cc1` (stereo not given): the inhibition was 14.4%.

With `O=S(=O)(c1ccc(Br)cc1)n1ccc2ccccc21`, the inhibition is 66.4% (active).

As to `COc1ccccc1CCNC(=O)c1cnccn1`, the inhibition was 22.6%.

On to `Fc1ccc(OCc2nn3c(Cn4nnc5ccccc54)nnc3s2)cc1`, for which the inhibition is 26.6%.

As to `COc1ccc(C)cc1N(C)C(=O)c1coc(=O)c2ccccc12`, the inhibition was 15.5%.

On to `COc1cccc(-c2nc3cc(C)ccc3o2)c1`, for which the inhibition was 42.7%.

As to `COn1c(=O)c(=O)n(OC)c2ccccc21`, the inhibition was -6.8%.

On to `O=C(CSc1nnc(-c2ccco2)o1)NCC(=O)c1ccccc1`, for which the inhibition was 0.5%.

In the case of `Cc1ccc(S(=O)(=O)N2CCCC2C(=O)NCc2ccco2)cc1` (stereo not given), the inhibition is 81.7% (active).

Take `CCOc1ccc(NC(=O)CN(C)CC(=O)Nc2cccc(Cl)c2C)cc1OCC`: the inhibition is 21.6%.

Consider `O=Cc1c(N2CCN(c3cccc(Cl)c3)CC2)nc2ccccn2c1=O`, for which the inhibition is 99.4% (active).

Consider `N/C(Cc1ccc([N+](=O)[O-])cc1)=N\OC(=O)COc1ccc2ccccc2c1`, for which the inhibition is 4.3%.

Consider `COc1ccc(S(=O)(=O)Nc2ccc3oc(C)c(C(C)=O)c3c2)cc1`, for which the inhibition was 67.4% (active).

As for `CCC(C)NC(=O)CSC1=Nc2ccccc2C2=NC(CCC(=O)NCc3ccco3)C(=O)N12` (stereo not given), the inhibition was 6.1%.

Consider `CCN(CC)C(=O)N1CCN(C(=O)c2ccc(C)cn2)CC1`, for which the inhibition was 4.3%.

As for `CC1Cc2ccccc2N1C(=O)c1cc2sccc2n1Cc1ccccc1` (stereo not given), the inhibition was 25.4%.

In the case of `COc1cccc(Oc2ccc(N)cc2)c1`, the inhibition is 64.1% (active).

Take `CCNc1nc(NCC)nc(N(C)n2cnnc2)n1`: the inhibition was -6%.

On to `Cc1ccc(C(c2nnnn2CS(=O)(=O)c2ccc(C)cc2)N2CCC(C(N)=O)CC2)cc1` (stereo not given), for which the inhibition is 0.4%.

The values above are taken from PubChem BioAssay AID778 (Sanford-Burnham Center for Chemical Genomics, 2007).
